According to PubChem BioAssay AID1159580 (chemical genetic matrix, 2015):
Hit rate of the full screen: of about 5,500 compounds, about 2,000 (36%) were called active. Not shown: some 18% with an inconclusive outcome. No stated cut-off is given here; in the data, active means normalized growth mostly below about 0.91 (no sharp cut-off); inconclusive means no clear call, values can overlap the other calls; inactive means mostly above about 0.92. The list shows a part of the results.

Assay: chemical genetic growth profiling, strain panel (AID 1159580);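 further: tested at 20 µM; growth read once vehicle control cultures reached saturation at 30 °C; 1 = growth at the plate median or of vehicle wells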
Settings: S. cerevisiae deletion strains, growth OD

Measured: normalized growth

C=CC[C@@H]1/C=C(\C)C[C@H](C)C[C@H](OC)[C@H]2O[C@@](O)(C(=O)C(=O)N3CCCC[C@H]3C(=O)O[C@H](/C(C)=C/[C@@H]3CC[C@@H](O)[C@H](OC)C3)[C@H](C)[C@@H](O)CC1=O)[C@H](C)C[C@@H]2OC
inactive: locus YAL030W, strain snc1, stronger effect = lower value 1.02 | locus YBR009C, strain hhf1, stronger effect = lower value 0.946 | locus YBR023C, strain chs3, stronger effect = lower value 1 | locus YBR231C, strain swc5, stronger effect = lower value 0.988 | locus YBR279W, strain paf1, stronger effect = lower value 1.03 | locus YCL011C, strain gbp2, stronger effect = lower value 0.988 | locus YCL069W, strain vba3, stronger effect = lower value 1.02 | locus YCR088W, strain abp1, stronger effect = lower value 0.995 | locus YDL005C, strain med2, stronger effect = lower value 1.04 | locus YDL040C, strain nat1, stronger effect = lower value 1.02 | locus YDR001C, strain nth1, stronger effect = lower value 1.04 | locus YDR159W, strain sac3, stronger effect = lower value 0.974 | locus YDR297W, strain sur2, stronger effect = lower value 1.03 | locus YDR334W, strain swr1, stronger effect = lower value 1.1 | locus YDR335W, strain msn5, stronger effect = lower value 0.96 | locus YEL003W, strain gim4, stronger effect = lower value 0.99 | locus YEL037C, strain rad23, stronger effect = lower value 1.04 | locus YEL061C, strain CIN8 (second series), stronger effect = lower value 1 | locus YER015W, strain faa2, stronger effect = lower value 1.04 | locus YER111C, strain swi4, stronger effect = lower value 1.02 | locus YGL167C, strain pmr1, stronger effect = lower value 1.06 | locus YGL227W, strain vid30, stronger effect = lower value 1.05 | locus YGL240W, strain doc1, stronger effect = lower value 1.06 | locus YGL253W, strain hxk2, stronger effect = lower value 0.983 | locus YHR013C, strain ard1, stronger effect = lower value 0.912 | locus YHR027C, strain rpn1, stronger effect = lower value 1.03 | locus YHR142W, strain chs7, stronger effect = lower value 0.881 | locus YJL092W, strain hpr5, stronger effect = lower value 1.02 | locus YJL115W, strain asf1, stronger effect = lower value 1.05 | locus YJL154C, strain vps35, stronger effect = lower value 1.04 | locus YJL166W, strain qcr8, stronger effect = lower value 0.982 | locus YJL187C, strain SWE1, stronger effect = lower value 1.03 | locus YKL160W, strain elf1, stronger effect = lower value 0.956 | locus YKR026C, strain gcn3, stronger effect = lower value 1.04 | locus YKR091W, strain srl3, stronger effect = lower value 1.04 | locus YLL001W, strain dnm1, stronger effect = lower value 0.932 | locus YLL026W, stronger effect = lower value 1.02 | locus YLL041C, strain sdh2, stronger effect = lower value 1.05 | locus YLR027C, strain aat2, stronger effect = lower value 0.976 | locus YLR221C, strain rsa3, stronger effect = lower value 0.922 | locus YLR258W, strain gsy2, stronger effect = lower value 0.986 | locus YLR357W, strain rsc2, stronger effect = lower value 0.949 | locus YLR370C, strain arc18, stronger effect = lower value 0.936 | locus YLR384C, strain iki3, stronger effect = lower value 1.05 | locus YML120C, strain ndi1, stronger effect = lower value 0.965 | locus YMR058W, strain fet3, stronger effect = lower value 0.995 | locus YMR129W, stronger effect = lower value 1.04 | locus YNL209W, strain ssb2, stronger effect = lower value 1.03 | locus YNL248C, strain rpa49, stronger effect = lower value 1.03 | locus YNL322C, strain KRE1 (second series), stronger effect = lower value 0.962 | locus YNR049C, strain mso1, stronger effect = lower value 1.03 | locus YOR070C, strain gyp1, stronger effect = lower value 0.944 | locus YOR080W, strain dia2, stronger effect = lower value 1.05 | locus YOR083W, strain WHI5, stronger effect = lower value 0.931 | locus YOR265W, strain rbl2, stronger effect = lower value 1.05 | locus YOR290C, strain snf2, stronger effect = lower value 0.894 | locus YPL078C, strain atp4, stronger effect = lower value 0.951 | locus YPL240C, strain hsp82, stronger effect = lower value 1.03
active: locus YAL021C, strain ccr4, stronger effect = lower value 0.844 | locus YAL026C, strain drs2, stronger effect = lower value 0.6 | locus YBL061C, strain skt5, stronger effect = lower value 1.09 [resistant] | locus YBR171W, strain sec66, stronger effect = lower value 1.14 [resistant] | locus YCL016C, strain dcc1, stronger effect = lower value 0.896 | locus YDR069C, strain doa4, stronger effect = lower value 0.829 | locus YDR137W, strain rgp1, stronger effect = lower value 0.174 | locus YDR195W, strain ref2 0.773 | locus YDR392W, strain spt3, stronger effect = lower value 0.55 | locus YER016W, strain bim1, stronger effect = lower value 0.909 | locus YER155C, strain BEM2 (second series), stronger effect = lower value 0.705 | locus YFR010W, strain ubp6, stronger effect = lower value 0.877 | locus YGL173C, strain kem1, stronger effect = lower value 0.848 | locus YHR030C, strain SLT2, stronger effect = lower value 0.7 | locus YHR079C, strain IRE1, stronger effect = lower value 0.719 | locus YJL095W, strain BCK1 (second series), stronger effect = lower value 0.91 | locus YJL095W, strain BCK1, stronger effect = lower value 0.754 | locus YJL129C, strain trk1, stronger effect = lower value 0.845 | locus YJL164C, strain tpk1, stronger effect = lower value 0.915 | locus YJR066W, strain TOR1, stronger effect = lower value 0.746 | locus YLR113W, strain HOG1, stronger effect = lower value 0.66 | locus YLR262C, strain YPT6 (second series), stronger effect = lower value 0.137 | locus YLR320W, strain mms22, stronger effect = lower value 0.734 | locus YLR342W, strain FKS1, stronger effect = lower value 0.0809 | locus YMR125W, strain sto1, stronger effect = lower value 0.844 | locus YMR205C, strain PFK2, stronger effect = lower value 0.78 | locus YMR231W, strain pep5, stronger effect = lower value 0.176 | locus YNL071W, strain lat1, stronger effect = lower value 0.746 | locus YNL183C, strain NPR1, stronger effect = lower value 0.781 | locus YOR001W, strain rrp6, stronger effect = lower value 0.761 | locus YOR106W, strain vam3, stronger effect = lower value 0.736 | locus YOR231W, strain MKK1, stronger effect = lower value 0.7 | locus YOR270C, strain vph1, stronger effect = lower value 0.514 | locus YPL051W, strain arl3, stronger effect = lower value 0.67 | locus YPL106C, strain sse1, stronger effect = lower value 0.72 | locus YPL256C, strain CLN2, stronger effect = lower value 0.695
